An excerpt weighted towards active compounds, which were near 21% of everything screened.
CHX counter: counter-screen for Shiga toxin inhibitors: cycloheximide protein synthesis inhibition; cell reporter, cycloheximide protein synthesis inhibition counterscreen; max response, %; hit rate 12% among 300,000; AID 2314; in the data active = max response mostly above about 13%, no sharp cut-off; inactive = mostly below about 14%; note: read at 38.3 µM for the half of the compounds with a filed dose
Pf growth 48h: inhibits P. falciparum growth in the first generation, 48 h; P. falciparum luciferase growth in erythrocytes, 48 h; Potency, µM (highest dose often 28.7 µM), hits mostly inhibitors; hit rate 5.9% among 310,000; AID 504832
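Firefly luciferase activity from engineered P. falciparum reports growth; inhibitors lower the luminescent signal. Cultures contained 2% hematocrit erythrocytes at 0.1% final parasitemia.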
Pf growth 96h: P. falciparum growth inhibition at 96 hours. hit rate 6.9% among 320,000. Potency, µM (series often up to 28.7 µM), actives largely listed as inhibitors. P. falciparum luciferase reporter growth, 96 h. AID 504834
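Readout is luminescence from an integrated firefly luciferase in P. falciparum. Red cells, 2% hematocrit and 0.05% parasitemia final, were cultured with compound through two parasite generations (96 hours) at 37 C, 5% CO2.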
HCV inh: HCV inhibition. Potency, µM (series often up to 41.8 µM), hits mostly inhibitors. Huh7.5.1 HCVcc-Cre infection, luciferase reporter, 44 h. hit rate 3.4% among 340,000. AID 651820
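Compounds are dispensed onto cells plated 4 h earlier at 1,000 per well, with HCVcc-Cre virus (about 0.5 moi) added next. Following 44 h of culture, luminescent signal is measured for 15 sec after 15 min with substrate at room temperature.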
HCMV antiviral: blocks human cytomegalovirus replication | HFF cells, HCMV-luciferase reporter, 72 h; active compounds read low | activity change, negative = inhibition, % at 57.5 µM | hit rate 4.5% among 410,000; in the data active = activity change below about -60%; inconclusive = no clear call, values can overlap the other calls; inactive = above about -39%
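Two-dose cell screen: HFF monolayers treated with compounds and infected with luciferase-expressing HCMV at 1 PFU/cell, 72 h at 37C, then lysed for luciferase measurement.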
Shiga toxin inh: blocks Shiga toxin action in Vero cells | Vero cells, Shiga toxin protein synthesis inhibition reporter | inhibition, % at 38.7 µM | hit rate 9.2% among 290,000 | AID 2315; in the data active = inhibition mostly above about 28%, no sharp cut-off; inactive = mostly below about 43%
Large screens that a line does not name were inactive. Unless noted, calls come from the whole dose curve; as a rule, active = well fitted inhibition curve with a large enough effect; inconclusive = small, poorly fitted or top-dose-only effect, or another doubt; inactive = no such curve, though single readings can be large or run the other way.

NC(=S)N/N=C/c1cccc(Br)c1	Pf growth 96h inconclusive, HCV inh inconclusive
COc1cccc(NC(=O)c2ccc(NC(=O)C(C)(C)C)cc2)c1	CHX counter 54, HCV inh inconclusive, Shiga toxin inh 56
O=C(Cn1c(NCCO)nc2ccccc21)c1ccc(F)cc1	none
O=C1CCN(CCc2ccccc2)CCN1[C@H](CSc1ccc(Br)cc1)Cc1ccccc1	Pf growth 48h 13.1µM, Pf growth 96h 8.28µM
CCc1nnc(NC(=O)CCC(=O)NC2CCCCCC2)s1	none
O=C(CN1C(=O)COc2ccc(S(=O)(=O)N3CCOCC3)cc21)N1CCN(c2ccc(F)cc2)CC1	none (no result: CHX counter, Pf growth 48h, Pf growth 96h, HCV inh, Shiga toxin inh)
O=C(/C=C/Nc1ccc(Br)cc1F)c1ccco1	none
C/C(COc1ccccc1)=N\NC(=O)c1nnn(-c2nonc2N)c1CSc1ccccc1	none
O=C(Cc1coc2ccc3ccccc3c12)N1CCN(c2ncccn2)CC1	Pf growth 48h inconclusive, Pf growth 96h 8.28µM
CC(=O)N1CCc2c(sc(NC(=O)c3ccc([N+](=O)[O-])o3)c2C(N)=O)C1	HCMV antiviral -101 (no result: CHX counter, Pf growth 48h, Pf growth 96h, HCV inh, Shiga toxin inh)
O=C(Nc1ccc(Oc2ccccc2)cc1)C1CCN(S(=O)(=O)c2ccccc2)CC1	HCMV antiviral -82 (no result: CHX counter, Pf growth 48h, Pf growth 96h, HCV inh, Shiga toxin inh)
O=C(N/N=C/c1c(Cl)cccc1Cl)c1ccccc1F	CHX counter 26, Pf growth 96h inconclusive, Shiga toxin inh 46
Cc1ccc(C(=O)NNC(=O)C2CCN(S(=O)(=O)c3ccc(C)cc3)CC2)cc1	Pf growth 48h 2.6µM
N#C/C(=C\c1coc2ccc(O)cc2c1=O)C(=O)Nc1nc2ccccc2s1	CHX counter 32, HCV inh inconclusive, HCMV antiviral -73, Shiga toxin inh 86
N/C(=N\OC(=O)c1ccccc1F)c1cccc([N+](=O)[O-])c1	CHX counter 38.7, Pf growth 96h 11.7µM, Shiga toxin inh 56.4
O=[N+]([O-])c1ccc(-n2nnnc2-c2ccccc2)c([N+](=O)[O-])c1	Pf growth 96h inconclusive, HCV inh 35µM, HCMV antiviral -98
CCN(c1ccccc1)S(=O)(=O)c1ccc(C(=O)N(CCCN(C)C)c2nc3c(C)cccc3s2)cc1	Pf growth 48h 15µM, Pf growth 96h 9.3µM
CC(/C=N/NC(=O)c1c(Br)cnn1C)=C\c1ccccc1	CHX counter 25, Shiga toxin inh 47
CC(=O)Nc1ccc(C)c([N+](=O)[O-])c1	none
Cc1nnc(NCc2cccc(Cl)c2)c2ccccc12	Pf growth 48h inconclusive, Pf growth 96h inconclusive, HCV inh inconclusive
Nc1cc(=O)n(Cc2ccccc2)c(=O)n1-c1ccc(Cl)cc1	Pf growth 48h 10.4µM, Pf growth 96h inconclusive
COC(=O)C1=C(C)N(Cc2ccccc2C(F)(F)F)C(=NCc2ccc(OC)cc2)NC1c1cccc(F)c1 (stereo not given)	none (no result: CHX counter, Pf growth 48h, Pf growth 96h, HCV inh, Shiga toxin inh)
Cc1ccc(C(C(=O)NC2CCCC2)N(Cc2ccco2)C(=O)CCC(=O)Nc2cc(C)on2)cc1 (stereo not given)	Pf growth 48h inconclusive, Pf growth 96h 13.1µM, HCV inh inconclusive
CCOc1ccc(-c2nc(-c3ccccc3)no2)cc1OCC	CHX counter 29.2, Pf growth 96h inconclusive, HCV inh inconclusive, Shiga toxin inh 70.4 (no result: Pf growth 48h)
COc1cc(OC)cc(-c2c(C#Cc3ccsc3)c3cc(-c4ccccc4OC)ccc3n2C)c1	none (no result: CHX counter, Pf growth 48h, Pf growth 96h, Shiga toxin inh)
CCOC(=O)c1ccc(NC(=O)CCc2c(C)nc3c(c(C)nn3-c3ccccc3)c2C)cc1	none (no result: CHX counter, Pf growth 48h, Pf growth 96h, HCV inh, Shiga toxin inh)
CCOC(=O)C1CCN(C(=O)Cn2c(-c3cccs3)cc3cc(Cl)ccc32)CC1	none (no result: CHX counter, Pf growth 48h, Pf growth 96h, HCV inh, Shiga toxin inh)
O=C(CSCc1ccccc1)Nc1cccc(C(=O)Nc2ccccc2C(=O)O)c1	none
Cc1cc(NC(=O)CCC(=O)N(c2ccccc2)C(C)C(=O)NC2CCCC2)no1 (stereo not given)	none
O=C(Cn1c(NCCCO)nc2ccccc21)c1ccc(Cl)cc1	Pf growth 48h inconclusive
CCOc1ccc(-c2csc(/C(C#N)=C\c3ccc(O)c([N+](=O)[O-])c3)n2)cc1	Pf growth 48h inconclusive, Pf growth 96h 5.22µM, HCV inh inconclusive
c1ccc(N2CCN(c3ncnc4sc5c(c34)CCC5)CC2)cc1	Pf growth 48h inconclusive, HCV inh 10µM, HCMV antiviral -76
COc1ccc(/C(N)=N/OC(=O)c2ccco2)cc1OC	CHX counter 39, Pf growth 96h inconclusive, HCV inh inconclusive, Shiga toxin inh 113
Cc1ccc(NC(=O)C2CCCN(S(=O)(=O)c3cccc4nonc34)C2)cc1 (stereo not given)	Pf growth 96h 2.62µM
Cc1cccnc1CN1CCN(C(=O)CCc2nnc(CCc3ccccc3)o2)CC1	CHX counter 24.5, Pf growth 96h inconclusive, Shiga toxin inh 73.6
Cc1ccccc1C(N)=O	none (no result: CHX counter, Pf growth 48h, Pf growth 96h, Shiga toxin inh)
COc1ccc(C(NC(=O)CN2C(=O)NC3(CCc4ccccc43)C2=O)c2ccccc2)cc1 (stereo not given)	Pf growth 48h 12µM, Pf growth 96h inconclusive (no result: CHX counter, Shiga toxin inh)
CCOC(=O)C1CCCN(C(=O)Cn2nc(CC)n3c(cc4occc43)c2=O)C1 (stereo not given)	none (no result: CHX counter, Pf growth 48h, Pf growth 96h, HCV inh, Shiga toxin inh)
O=C(NCc1ccccn1)c1cccc([N+](=O)[O-])c1	Pf growth 48h inconclusive, Pf growth 96h inconclusive
COc1ccc(C(=O)C2CCCN(C(=O)c3cccc(N4CCCC4=O)c3)C2)cc1OC (stereo not given)	Pf growth 48h inconclusive
CN(CC1CCCO1)S(=O)(=O)c1ccc(C(=O)NCc2ccccc2)cc1 (stereo not given)	none
CCCCN1C(N)=NC[C@H]1Cc1ccc(O)cc1	Pf growth 48h 9.3µM, Pf growth 96h 4.7µM
O=C(Cc1ccc(Cl)cc1)Nc1ccccn1	CHX counter 36
NS(=O)(=O)c1ccc2nc(NC(=O)c3ccc(Br)o3)sc2c1	CHX counter 24, Pf growth 96h 10µM, Shiga toxin inh 50
O=C(O)Cn1cc(/C=C2\SC(=O)N(c3ccccc3)C2=O)c2ccccc21	CHX counter 15.8
O=C1OC(c2ccccc2)=C/C1=C/N1CCOCC1	CHX counter 17, Pf growth 96h inconclusive, Shiga toxin inh 63
CCOc1ccc(CN(C)C(=O)CNC(=O)c2cc(OC)c(OC)c(OC)c2)cc1	none
Cc1cc(NC(=O)CCC(=O)N(c2cccc(F)c2)C(C(=O)NC2CCCC2)c2ccc(C)o2)no1 (stereo not given)	Pf growth 96h inconclusive
CCN(CC)CC(=O)Nc1ccc2c(c1)N(C(=O)CN(CC)CC)c1ccccc1CC2	Pf growth 48h 10µM, HCV inh inconclusive (no result: Pf growth 96h)
CCCSCCCNC(=O)c1ccccc1NC(=O)C1=CSCCO1	Pf growth 96h 13µM
Cc1cnc(NC(=O)c2ccc(-c3ccc([N+](=O)[O-])cc3)o2)s1	Pf growth 48h inconclusive, Pf growth 96h 6.6µM, HCMV antiviral inconclusive (no result: CHX counter, Shiga toxin inh)
O=C(CCCN1CC=C(n2c(=O)[nH]c3ccccc32)CC1)c1ccc(F)cc1	Pf growth 48h 8.28µM, Pf growth 96h 3.29µM (no result: HCV inh)
O=C1NC[C@@H](CCCCN2C[C@H](Cc3ccccc3)N(CC3CCCCC3)C(=O)C2=O)N(Cc2ccccc2)C1=O	none (no result: CHX counter, Pf growth 48h, Pf growth 96h, HCV inh, Shiga toxin inh)
COc1cc2c(cc1OC)CN(C1CCC(C(C)(C)C)CC1)CC2 (stereo not given)	none (no result: CHX counter, Pf growth 48h, Pf growth 96h, Shiga toxin inh)
